Results filed as inconclusive are left out. Calls of active or inactive are those of the source. Calls come from the whole dose curve; as a rule, active = well fitted inhibition curve with a large enough effect; inconclusive = small, poorly fitted or top-dose-only effect; inactive = flat fitted curve, though single readings scatter. Bridge positions count the residues as written; N and C are the ends. Peptide text beside a SMILES is read from it.
target: Luciferin 4-monooxygenase (Photinus pyralis) (UniProt P08659); assay: Biochemical firefly luciferase enzyme assay for NPC (AID 624030);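 note: purified P. pyralis luciferase at 10 nM with luciferin and ATP substrate; 0% = DMSO and -100% = full luciferase inhibition by PTC124 control; nearly all actives have a fitted effect of over 70% in size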; conditions: purified P. pyralis luciferase, luminescence, 5 min; series mostly up to 58.6 µM; activity change, negative = inhibition: at the top concentration
Procedure, shortened: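 Counter-screen for direct inhibition of the luciferase enzyme by approved-drug library compounds, run at 10 nM enzyme in 50 mM Tris acetate (final). Luminescence was read within 5 min of enzyme-buffer addition and normalized to PTC124 versus DMSO (0%).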

Luciferin 4-monooxygenase (Photinus pyralis), sequence (P08659 whole entry, looked up): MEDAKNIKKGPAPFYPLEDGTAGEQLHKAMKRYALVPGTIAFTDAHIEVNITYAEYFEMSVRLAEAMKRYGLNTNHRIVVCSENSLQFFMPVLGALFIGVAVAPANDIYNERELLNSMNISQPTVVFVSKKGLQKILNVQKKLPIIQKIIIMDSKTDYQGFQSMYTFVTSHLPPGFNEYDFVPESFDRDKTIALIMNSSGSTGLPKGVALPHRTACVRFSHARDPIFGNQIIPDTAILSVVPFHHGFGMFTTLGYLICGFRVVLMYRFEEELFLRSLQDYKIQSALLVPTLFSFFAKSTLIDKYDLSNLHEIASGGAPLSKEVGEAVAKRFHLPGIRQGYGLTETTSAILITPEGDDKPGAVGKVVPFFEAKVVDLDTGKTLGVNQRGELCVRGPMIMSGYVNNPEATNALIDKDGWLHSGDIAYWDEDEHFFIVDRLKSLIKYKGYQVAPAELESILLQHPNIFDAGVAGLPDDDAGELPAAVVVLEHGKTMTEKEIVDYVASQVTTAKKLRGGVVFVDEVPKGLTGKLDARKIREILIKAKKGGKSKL

Activity change, negative = inhibition, inactive:
O=S(=O)(O)OCC1OC(OC2(COS(=O)(=O)O)OC(COS(=O)(=O)O)C(OS(=O)(=O)O)C2OS(=O)(=O)O)C(OS(=O)(=O)O)C(OS(=O)(=O)O)C1OS(=O)(=O)O (stereo not given) -11.9%
CCN1CCN(C(=O)N[C@H](C(=O)N[C@@H]2C(=O)N3[C@@H](C(=O)O)C(C)(C)S[C@@H]23)c2ccccc2)C(=O)C1=O -6.63%
C=C1/C(=C\C=C2/CCC[C@@]3(C)[C@@H]([C@H](C)OCCC(C)(C)O)CC[C@@H]23)C[C@@H](O)C[C@@H]1O -8.86%
CCOC(=O)[C@H](CCc1ccccc1)NC(C)C(=O)N1CC2(CC1C(=O)O)SCCS2 (stereo not given in full) -4.85%
CC(=O)NC(CCC(N)=O)C(=O)O (stereo not given) -2.92%
NCCCCC(NC(=O)C1CCCN1C(=O)C1CSSCC(N)C(=O)NC(Cc2ccccc2)C(=O)NC(Cc2ccccc2)C(=O)NC(CCC(N)=O)C(=O)NC(CC(N)=O)C(=O)N1)C(=O)NCC(N)=O (stereo not given) (H-CFFQNCPKG-NH2; disulfide 1-6; configuration not given here) 0.329%
CC(C)=CCC/C(C)=C\CC/C(C)=C\CC/C=C(\C)CC/C=C(\C)CCC=C(C)C 2.76%
CC(=O)O[C@]1(C(=O)CO)[C@@H](C)C[C@H]2[C@@H]3CCC4=CC(=O)C=C[C@]4(C)[C@@]3(F)[C@@H](O)C[C@]21C 0.331%
OCC1(O)OC[C@@H](O)[C@H](O)[C@@H]1O (stereo not given in full) -0.233%
OCC1OC(OC2C(CO)OC(OC3C(CO)OC(O)C(O)C3O)C(O)C2O)C(O)C(O)C1O (stereo not given) -1.03%
CSCCC(NC(=O)[C@H](Cc1c[nH]c2ccccc12)NC(=O)CNC(=O)[C@H](CCSC)NC(=O)[C@H](Cc1ccc(OS(=O)(=O)O)cc1)NC(=O)[C@@H](N)CC(=O)O)C(=O)N[C@@H](CC(=O)O)C(=O)N[C@@H](Cc1ccccc1)C(N)=O (stereo not given in full) -12.5%
COc1ccc2c(C(=S)N(C)CC(=O)O)cccc2c1C(F)(F)F -8.99%
CO[C@H]1C[C@@H](O[C@@H]2[C@@H](C)O[C@@H](O[C@@H]3/C(C)=C/CC4C[C@@H](C[C@]5(C=C[C@@H](C)[C@H](C6CCCCC6)O5)O4)OC(=O)[C@@H]4C=C(C)[C@@H](O)[C@H]5OC/C(=C\C=C\[C@@H]3C)[C@]54O)C[C@H]2OC)O[C@@H](C)[C@@H]1O -0.99%
C[N+]1(C)CCN(C[C@@](O)(c2ccccc2)C2CCCCC2)CC1 -1.92%
CN1CC[C@H](c2c(O)cc(O)c3c(=O)cc(-c4ccccc4Cl)oc23)[C@@H](O)C1 -13.6%
CO[C@@]1(NC(=O)CSC(F)F)C(=O)N2C(C(=O)O)=C(CSc3nnnn3CCO)CO[C@@H]21 -8.43%
O=C(CO)C(O)C(O)C(O)CO (stereo not given) 2.01%
CC[C@H]1OC(=O)C[C@@H](O)[C@H](C)[C@@H](O[C@@H]2O[C@H](C)C[C@H](N(C)C)[C@@H]2O)[C@@H](CC=O)C[C@@H](C)C(=O)/C=C\[C@]2(C)O[C@H]2[C@@H]1C 0.104%
CC(=O)OC1CCC2(C)C(=CCC3C2CCC2(C)C(C(C)=O)CCC32)C1 (stereo not given) 0.644%
COC1=C(C(=O)O)N2C(=O)[C@@H](NC(=O)C(N)C3C=CCC=C3)[C@H]2SC1 (stereo not given in full) -1.33%
CCO[C@@H](Cc1ccc(OCCc2ccc(OS(C)(=O)=O)cc2)cc1)C(=O)O -17.8%
CCC(=O)C(Cc1ccccc1)(Cc1ccccc1)CC(C)N(C)C (stereo not given) 2.41% [at 123 µM]
CCCC(=O)O[C@]1(C(=O)COC(=O)CC)[C@@H](C)C[C@H]2[C@@H]3CCC4=CC(=O)C=C[C@@]4(C)[C@@]3(F)[C@H](O)C[C@@]21C -3.09%
CC(=O)OCC(=O)[C@@]1(O)[C@H](C)C[C@H]2C3C[C@H](F)C4=CC(=O)C=CC4(C)C3[C@@H](O)CC21C (stereo not given in full) 0.599%
Cc1ccc(C(=O)[C@H](C)CN2CCCCC2)cc1 -7.21%
CCCCCCC(=O)O[C@@H]1CC[C@H]2[C@@H]3CCc4cc(O)ccc4[C@H]3CC[C@]12C -0.804%
CCN1CCC[C@@H]1CNC(=O)c1cc(S(=O)(=O)CC)ccc1OC -2.47%
COc1cc([C@@H]2c3cc4c(cc3[C@@H](O[C@@H]3O[C@H]5CO[C@H](C)O[C@H]5[C@H](O)[C@@H]3O)[C@H]3COC(=O)[C@H]23)OCO4)cc(OC)c1OP(=O)(O)O -0.911%
CCCCCCC(O)C/C=C\CCCCCCCC(=O)O (stereo not given) -13.6%
CN(Cc1ccc(C(C)(C)C)cc1)c1cccc2ccccc12 -0.503%
CO/N=C(\C(=O)N[C@@H]1C(=O)N2C(C(=O)[O-])=C(C[n+]3cccc4c3CCCC4)CS[C@H]12)c1csc(N)n1 -17.7%
CO[C@@H]1[C@@H](OC2OC(C)C(OC3CC(C)(O)C(O)C(C)O3)C(N(C)C)C2O)[C@@H](CC=O)C[C@@H](C)[C@@H](OC2CCC(N(C)C)C(C)O2)/C=C/C=C/C[C@@H](C)OC(=O)C[C@H]1OC(C)=O (stereo not given in full) -0.0945%
CCCN(CC)[C@@H](CC)C(=O)Nc1c(C)cccc1C -2.8%
CCC[C@@H]1CC(C(=O)NC(C2O[C@H](SC)C(OP(=O)(O)O)[C@H](O)[C@H]2O)[C@H](C)Cl)N(C)C1 (stereo not given in full) -3.85%
CO[C@H]1[C@@H](O)[C@H](N)[C@@H](O[C@H]2O[C@@H]([C@H](C)N)CC[C@H]2N)[C@H](O)[C@@H]1N(C)C(=O)CN 10.6%
CC(=O)C1(O)CCC2C3CC(C)C4=CC(=O)CCC4(C)C3CCC21C (stereo not given) -1.35%
CCC[C@H]1C[C@H](C(=O)NC(C(C)Cl)C2O[C@@H](SC)C(OP(=O)(O)O)[C@@H](O)[C@@H]2O)N(C)C1 (stereo not given in full) -0.944%
CCC(C)C1OC2(C=CC1C)CC1CC(C/C=C(/C)C(OC3CC(OC)C(OC4CC(OC)C(NC(C)=O)C(C)O4)C(C)O3)C(C)/C=C\C=C3\COC4C(O)C(C)=CC(C(=O)O1)C34O)O2 (stereo not given) -9.07%
OC[C@H]1O[C@H](OC/C=C/c2ccccc2)[C@H](O)[C@@H](O)[C@@H]1O -0.742%
C[N+](C)(C)CCOP(=O)(O)OP(=O)([O-])OCC1OC(n2ccc(N)nc2=O)[C@H](O)[C@@H]1O (stereo not given in full) -4.62%
